This is an account of results in PubChem BioAssay (NCATS).

The target in assay [1] is Lysosomal acid glucosylceramidase (Homo sapiens) (UniProt P04062). The assay can be described thus: Glucocerebrosidase-p2 (AID 348; in the data active means potency below about 10 µM; further: potency means the concentration at half of the fitted maximal effect). The settings on record: purified GBA, blue fluorogenic substrate, 40 min. The method, boiled down:
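Compounds titrated from 0.6 nM upwards against 0.2 nM enzyme in pH 5.9 citric acid/KH2PO4, taurocholate, tween-20; blue fluorogenic substrate 80 uM, 40 min room temperature, stopped and read Ex 365/Em 440 for AC50.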

Assay [2] is described as follows: AP1 Signaling Pathway (AID 357; active means well fitted curve in either direction with a large enough effect, not every such curve was filed as active;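 further: ME-180 reporter cells stimulated with EGF at its EC50 level; on the % scale 0 is the no-effect control and ±100 the full control effect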). Particulars: ME-180 AP-1-bla reporter, EGF-induced, beta-lactamase ratio, 5 h; at 7.69 µM (top of the series) unless noted. The method, boiled down:
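Read-out was the 460nm/530nm emission ratio (excitation 405nm) after CCF4 loading for 2.5 hours at room temperature. Cells carried an AP-1-driven beta-lactamase reporter, were stimulated with EC50 EGF plus compound for 5 hours, and AC50 values came from titrations.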

Assay [3] addresses Cytochrome P450 1A2 (Homo sapiens) (UniProt P05177). The assay can be described thus: p450-cyp1a2 (AID 410; calls by dose curve; further: potency means the concentration at half of the fitted maximal effect). Particulars: recombinant CYP1A2, luciferin-ME demethylation, luminescence; series mostly up to 57 µM. Summed up:
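Luminescent readout of luciferin formed from Luciferin-ME by human CYP1A2; data normalized against complete inhibition by 57 uM furafylline. Enzyme 20nM, substrate 100uM at Km, 100mM KPO4 buffer, 60 min reaction at room temperature.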

Assay [4] can be described thus: NFAT Signaling Pathway (AID 444; active means well fitted curve in either direction with a large enough effect, not every such curve was filed as active;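 further: carbachol stimulus at about its EC50 of 1 µM final; on the % scale 0 is the no-effect control and ±100 the full control effect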). The settings on record: Jurkat NFAT-bla M1, carbachol, beta-lactamase ratio, 5 h; at 7.69 µM (top of the series) unless noted. The method, boiled down:
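Jurkat cells with NFAT-driven β-lactamase reporter and co-expressed M1 receptor, stimulated with carbachol (final 1 uM, ~EC50), compound titration, 5 h at 37 °C. CCF4 loaded 1 h at RT; 460/530 nm ratio gave %activity and AC50.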

Assay [5] in a line: Stat Signaling Pathway (AID 446; active means well fitted curve in either direction with a large enough effect, not every such curve was filed as active;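 further: ME-180 cervical cancer cells given 40 pM IL-6 alongside compound; SIE-controlled beta-lactamase reporter measured as 460/530 nm FRET emission ratio; on the % scale 0 is the no-effect control and ±100 the full control effect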). Particulars: ME-180 SIE beta-lactamase reporter, IL-6 stimulated, 5 h; at 7.69 µM (top of the series) unless noted. The method, boiled down: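 ME-180 cells carrying a SIE-driven beta-lactamase reporter are stimulated with 40 pM IL-6 for 5 h at 37C in the presence of compound. The 460/530 nm FRET substrate ratio is read after 2.5 h at RT. Data are normalised to 300 pM IL-6 and to 125 nM JAK inhibitor controls.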

Assay [6] addresses Glucocorticoid receptor (Homo sapiens) (UniProt P04150). In words: GR-GFP Redistribution (AID 450;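 active means compounds whose dose series gives a full or clear partial fitted curve of increased nuclear translocation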; further: potency means the concentration at half of the fitted maximal effect). The settings on record: U2OS GR-GFP nuclear translocation, laser cytometry, 2 h.
For assay [7] the target is unchanged. The assay can be described thus: GR-EFC Redistribution (AID 451; calls by dose curve; further: potency means the concentration at half of the fitted maximal effect). The settings on record: CHO-K1 GR-EFC translocation, beta-gal luminescence, 2 h. Summed up:
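CHO-K1 cells expressing nuclear EA and GR-ED fragments of b-gal; compounds titrated up to 46 uM final, 2 h at 37 C. GR nuclear translocation read as complemented b-gal luminescence after 1 h RT detection.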

The target of assay [8] is Mitogen-activated protein kinase 10 (Mus musculus) (UniProt Q61831). The assay can be described thus: JNK3 AlphaScreen Assay (AID 530; active means well fitted curve in either direction with a large enough effect, not every such curve was filed as active;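 further: kinase came from lysate of stimulated human HepG2 cells; signal reports phosphorylation of biotinylated GST-cJun 1-79 at Ser73 with 10 µM ATP; on the % scale 0 is the no-effect control and ±100 the full control effect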). The settings on record: JNK3 lysate, c-Jun phosphorylation; series mostly up to 57.1 µM. Summed up: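 Pre-activated (IL-1β/TNFα) JNK3 in HepG2 lysates phosphorylates biotin-GST-cJun(1-79), 10 uM ATP; anti-phospho-cJun(Ser73) AlphaScreen read at room temperature, pH 7.6 Tris buffer. Compounds pre-incubated 15 min as titrations.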
(In Alpha technology, singlet oxygen from a donor bead excites a nearby acceptor bead.)

Assay [9] addresses 3',5'-cyclic-AMP phosphodiesterase 4B (Homo sapiens) (UniProt Q07343). In words: qHTS Assay for Inhibitors of PDE-IV (AID 607; active means well fitted activation curve with a large enough effect in the main read-out, with a control signal flat, not every such curve was filed as active; further: % of control where 0% means no effect). The settings on record: HEK293 ACTOne CNG channel cells, membrane potential fluorescence; series mostly up to 22.9 µM. The method, boiled down: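 HEK293 ACTOne cells with CNG channel (1000/well), endogenous PDE4; membrane potential dye, compounds up to 22.9 uM final. Fluorescence Ex 535/Em 590; RO 20-1724 (100 uM final) as reference.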
(Quantitative high-throughput screening tests each substance at several concentrations.)

Assay [10] deals with Cytochrome P450 3A4 (Homo sapiens) (UniProt P08684). In words: qHTS Assay for Inhibitors and Substrates of Cytochrome P450 3A4 (AID 884). Further: potency means the concentration at half of the fitted maximal effect; nearly all actives have a fitted effect of over 50% in size. Particulars: recombinant CYP3A4, Luciferin-PPXE luminescence; series mostly up to 57.1 µM. Summed up: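 20 nM human CYP3A4 with 25 uM Luciferin-PPXE (at KM) in 200 mM KPO4, preincubated 10 min with compound; NADPH regeneration started a 60 min RT reaction. Luciferin detected by luminescence, normalized to 57 uM ketoconazole as full inhibition.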

The target is the same in assay [11]. In words: qHTS Assay for Activators of Cytochrome P450 3A4 (AID 885). Further: nearly all actives have a fitted effect of over 65% in size. The settings on record: recombinant CYP3A4, Luciferin-PPXE luminescence, 60 min; series mostly up to 57.1 µM. Summed up: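 Human CYP3A4 (20 nM) with Luciferin-PPXE at 25 uM (its KM) in 200 mM KPO4; 10 min compound preincubation, then NADPH regeneration and 60 min reaction at RT. Luciferin read by luminescence; normalized to 57 uM ketoconazole full inhibition.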

The nature of assay [12]: qHTS Assay for Identification of Small Molecule Agonists for Hypoxia Response Element Signaling Pathway (AID 914; active means well fitted activation curve with a large enough effect in the signal ratio, with a control signal flat, not every such curve was filed as active; the % refers to the signal ratio; further: % of control where 0% means no effect). Particulars: ME-180 (cervical carcinoma) HRE-bla reporter, beta-lactamase ratio, CoCl2, 17 h; activation: stronger effect = higher value. The method, boiled down:
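ME-180 cells carrying an HRE-driven beta-lactamase reporter were treated with compounds in a titration series plus an EC50 level of CoCl2 for 17 h at 37 degrees Celsius; CCF4 readout as the 460nm/530nm ratio gave AC50 values.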

A short description of assay [13]: qHTS Assay for Lipid Storage Modulators (AID 1519; calls by dose curve). Particulars: Drosophila S3 cells, BODIPY lipid droplet/cell ratio, laser cytometry, cells loaded with oleic acid; for activity change, negative = inhibition: at 57.5 µM (top of the series). Summed up: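 Cells seeded at 5,000 per well were treated with compounds over a concentration series and loaded with oleic acid (400 uM, as added). Lipid droplet fluorescence (488 nm excitation, 500-530 nm channel) was read by laser-scanning cytometry and normalized to 20 uM Triacsin C.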

The target in assay [14] is Dual specificity protein kinase CLK4 (Homo sapiens) (UniProt Q9HAZ1). The assay can be described thus: qHTS Assay for Inhibitors of CDC-like Kinase 4 (Kinase-Glo Assay) (AID 1770). Further: nearly all actives have a fitted effect of over 65% in size. Further: potency means the concentration at half of the fitted maximal effect. Particulars: recombinant Clk4, Kinase-Glo ATP depletion luminescence; series mostly up to 66.7 µM. Summed up:
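Substrate mix (RS peptide 100 uM, ATP 1 uM) dispensed, compound pinned in, then Clk4 added to 25 nM final. Incubated 4.5 h at RT; Kinase-Glo reagent added, luminescence read after 5 min.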

Assay [15] shares this target. The assay can be described thus: qHTS Assay for Inhibitors of CDC-like Kinase 4 (ADP-Glo Assay) (AID 1771). Further: nearly all actives have a fitted effect of over 70% in size. Further: potency means the concentration at half of the fitted maximal effect. Particulars: recombinant CLK4, ADP-Glo luminescence; series mostly up to 80 µM. The method, boiled down: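 Luminescence from ADP-Glo reports ADP produced by 25 nM Clk4 acting on 100 uM RS repeat peptide with 1 uM ATP over 1 hr at room temperature; residual ATP is depleted before ADP is converted to ATP for detection.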

Assay [16] addresses Ubiquitin carboxyl-terminal hydrolase 1 (Homo sapiens) (UniProt O94782). The assay can be described thus: Inhibitors of USP1/UAF1: Pilot qHTS (AID 504865).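 Further: rhodamine fluorescence freed from ubiquitin-rhodamine substrate followed over time; top concentration of the series differs between compounds; on the % scale 0 is the no-effect control and ±100 the full control effect; nearly all actives have a fitted effect of over 35% in size.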 The settings on record: purified USP1/UAF1, Ub-rhodamine cleavage fluorescence; series mostly up to 54.9 µM. The method, boiled down: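 In 50mM HEPES pH 7.8 containing 0.5mM EDTA, 1mM TCEP, 0.1 mg/ml BSA and 0.01% Tween-20, 1nM USP1/UAF1 is exposed to compound for 15 min, then Ub-Rho (150nM final) is added and fluorescence is read over time.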

Assay [17] can be described thus: Primary qHTS for small molecule stabilizers of the endoplasmic reticulum resident proteome: Secreted ER Calcium Modulated Protein (SERCaMP) assay (AID 1508630). Further: on the % scale 0 is the no-effect control and ±100 the full control effect. Particulars: SH-SY5Y GLuc-SERCaMP (Gaussia luciferase released on ER calcium loss) secretion, thapsigargin, luminescence; series mostly up to 38.4 µM. Summed up:
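GLuc-SERCaMP-expressing SH-SY5Y cells, pretreated 16 h with compound, are challenged with thapsigargin to empty ER calcium stores; after 4 h, coelenterazine is added directly to the medium and luminescence is imaged.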

Where [18] appears, read: measured here: cell count channel max response.
Setting [19] is: measured here: lipid channel max response.

Results filed as inconclusive are left out. Activity calls are given as the source filed them. Unless noted, the call rests on the fitted dose curve; in most records, active means well fitted curve in the direction sought with a large enough effect; inconclusive means small, poorly fitted or top-dose-only effect, or another doubt; inactive means no such curve, though single readings can be large; an effect the other way counts as inactive or inconclusive.

3',5'-cyclic-AMP phosphodiesterase 4B (Homo sapiens), sequence (Q07343 whole entry, looked up): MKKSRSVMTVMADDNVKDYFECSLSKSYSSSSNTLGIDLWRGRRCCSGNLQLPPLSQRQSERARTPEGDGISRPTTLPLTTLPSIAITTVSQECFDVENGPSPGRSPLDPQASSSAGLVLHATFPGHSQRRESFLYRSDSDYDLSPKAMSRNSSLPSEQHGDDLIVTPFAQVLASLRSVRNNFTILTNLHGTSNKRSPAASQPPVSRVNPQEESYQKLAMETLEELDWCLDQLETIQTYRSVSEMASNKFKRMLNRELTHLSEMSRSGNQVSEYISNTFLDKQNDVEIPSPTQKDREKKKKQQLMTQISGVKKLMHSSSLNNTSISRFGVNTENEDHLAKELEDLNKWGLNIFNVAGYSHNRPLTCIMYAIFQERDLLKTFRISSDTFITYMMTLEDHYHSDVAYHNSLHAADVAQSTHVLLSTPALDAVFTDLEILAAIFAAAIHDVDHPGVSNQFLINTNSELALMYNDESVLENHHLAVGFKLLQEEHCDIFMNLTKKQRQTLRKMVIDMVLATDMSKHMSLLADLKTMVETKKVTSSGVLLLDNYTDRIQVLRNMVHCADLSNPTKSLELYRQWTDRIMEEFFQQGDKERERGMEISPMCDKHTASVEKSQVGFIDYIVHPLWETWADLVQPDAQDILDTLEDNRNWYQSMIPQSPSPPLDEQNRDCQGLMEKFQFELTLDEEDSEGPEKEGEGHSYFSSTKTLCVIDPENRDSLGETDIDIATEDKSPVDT
Cytochrome P450 1A2 (Homo sapiens), sequence (P05177 whole entry, looked up): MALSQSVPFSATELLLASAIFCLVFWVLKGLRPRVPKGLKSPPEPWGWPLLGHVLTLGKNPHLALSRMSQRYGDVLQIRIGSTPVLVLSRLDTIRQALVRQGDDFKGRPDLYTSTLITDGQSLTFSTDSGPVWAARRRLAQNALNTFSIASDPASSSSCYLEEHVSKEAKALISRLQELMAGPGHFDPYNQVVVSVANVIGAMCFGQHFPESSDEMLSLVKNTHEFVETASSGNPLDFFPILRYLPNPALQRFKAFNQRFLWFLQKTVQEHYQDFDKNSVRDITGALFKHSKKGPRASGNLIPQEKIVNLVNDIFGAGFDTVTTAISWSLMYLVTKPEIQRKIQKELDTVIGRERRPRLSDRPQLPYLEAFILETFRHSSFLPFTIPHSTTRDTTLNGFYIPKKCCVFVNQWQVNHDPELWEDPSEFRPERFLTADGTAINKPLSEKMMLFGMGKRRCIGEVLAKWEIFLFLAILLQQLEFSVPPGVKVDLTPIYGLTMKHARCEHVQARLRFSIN
Glucocorticoid receptor (Homo sapiens), sequence (P04150 whole entry, looked up): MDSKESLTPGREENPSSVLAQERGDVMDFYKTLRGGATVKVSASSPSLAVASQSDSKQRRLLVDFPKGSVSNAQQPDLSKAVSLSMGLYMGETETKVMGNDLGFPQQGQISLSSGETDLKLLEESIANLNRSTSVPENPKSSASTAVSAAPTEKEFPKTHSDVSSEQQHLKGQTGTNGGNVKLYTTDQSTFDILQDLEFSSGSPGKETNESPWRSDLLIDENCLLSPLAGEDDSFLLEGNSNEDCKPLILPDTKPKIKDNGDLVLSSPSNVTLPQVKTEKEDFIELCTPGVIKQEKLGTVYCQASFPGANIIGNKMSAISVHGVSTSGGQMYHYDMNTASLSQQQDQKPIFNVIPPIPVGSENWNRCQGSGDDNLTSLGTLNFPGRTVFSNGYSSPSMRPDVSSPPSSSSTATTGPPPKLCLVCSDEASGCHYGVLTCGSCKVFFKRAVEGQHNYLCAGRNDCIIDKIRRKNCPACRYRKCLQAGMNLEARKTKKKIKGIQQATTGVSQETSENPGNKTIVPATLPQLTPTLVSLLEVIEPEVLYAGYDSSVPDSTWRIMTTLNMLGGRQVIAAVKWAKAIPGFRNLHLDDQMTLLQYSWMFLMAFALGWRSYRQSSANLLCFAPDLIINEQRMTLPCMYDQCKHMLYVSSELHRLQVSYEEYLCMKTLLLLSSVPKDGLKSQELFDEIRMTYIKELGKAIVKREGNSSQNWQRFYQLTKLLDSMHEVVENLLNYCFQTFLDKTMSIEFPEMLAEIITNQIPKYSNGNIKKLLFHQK
Ubiquitin carboxyl-terminal hydrolase 1 (Homo sapiens), sequence (O94782 whole entry, looked up): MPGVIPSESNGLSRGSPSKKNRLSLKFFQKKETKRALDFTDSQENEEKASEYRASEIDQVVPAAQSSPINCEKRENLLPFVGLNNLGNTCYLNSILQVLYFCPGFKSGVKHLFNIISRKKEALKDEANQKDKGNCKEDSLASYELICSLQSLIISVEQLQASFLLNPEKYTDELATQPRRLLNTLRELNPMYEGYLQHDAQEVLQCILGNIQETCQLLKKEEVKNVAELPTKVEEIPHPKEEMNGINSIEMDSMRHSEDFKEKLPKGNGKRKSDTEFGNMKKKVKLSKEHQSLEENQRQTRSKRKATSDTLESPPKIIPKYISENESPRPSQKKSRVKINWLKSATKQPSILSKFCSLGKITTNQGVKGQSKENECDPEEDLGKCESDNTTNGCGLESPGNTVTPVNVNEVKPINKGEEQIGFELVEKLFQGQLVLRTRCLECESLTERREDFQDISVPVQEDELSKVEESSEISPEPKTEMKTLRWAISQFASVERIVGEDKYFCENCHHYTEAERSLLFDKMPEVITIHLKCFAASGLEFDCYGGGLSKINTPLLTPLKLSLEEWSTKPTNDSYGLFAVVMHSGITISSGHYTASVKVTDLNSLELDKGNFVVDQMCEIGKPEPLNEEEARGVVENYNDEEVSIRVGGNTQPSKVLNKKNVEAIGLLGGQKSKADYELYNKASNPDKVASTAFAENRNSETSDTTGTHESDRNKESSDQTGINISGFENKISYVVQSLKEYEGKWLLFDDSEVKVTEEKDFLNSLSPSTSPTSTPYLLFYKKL
Dual specificity protein kinase CLK4 (Homo sapiens), sequence (Q9HAZ1 whole entry, looked up): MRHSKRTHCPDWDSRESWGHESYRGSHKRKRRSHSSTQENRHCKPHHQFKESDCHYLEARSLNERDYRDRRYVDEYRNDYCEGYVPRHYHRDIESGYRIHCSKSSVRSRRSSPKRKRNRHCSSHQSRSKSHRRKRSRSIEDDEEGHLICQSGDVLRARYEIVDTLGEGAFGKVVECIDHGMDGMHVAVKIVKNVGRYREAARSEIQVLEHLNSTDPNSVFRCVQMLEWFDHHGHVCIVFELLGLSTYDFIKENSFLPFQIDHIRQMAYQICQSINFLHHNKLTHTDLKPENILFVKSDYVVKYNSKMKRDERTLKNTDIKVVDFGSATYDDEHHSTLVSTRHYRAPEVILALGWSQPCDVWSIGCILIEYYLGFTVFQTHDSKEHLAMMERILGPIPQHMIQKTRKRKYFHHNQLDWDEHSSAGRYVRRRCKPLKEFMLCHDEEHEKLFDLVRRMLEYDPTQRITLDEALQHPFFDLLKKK
Cytochrome P450 3A4 (Homo sapiens), sequence (P08684 whole entry, looked up): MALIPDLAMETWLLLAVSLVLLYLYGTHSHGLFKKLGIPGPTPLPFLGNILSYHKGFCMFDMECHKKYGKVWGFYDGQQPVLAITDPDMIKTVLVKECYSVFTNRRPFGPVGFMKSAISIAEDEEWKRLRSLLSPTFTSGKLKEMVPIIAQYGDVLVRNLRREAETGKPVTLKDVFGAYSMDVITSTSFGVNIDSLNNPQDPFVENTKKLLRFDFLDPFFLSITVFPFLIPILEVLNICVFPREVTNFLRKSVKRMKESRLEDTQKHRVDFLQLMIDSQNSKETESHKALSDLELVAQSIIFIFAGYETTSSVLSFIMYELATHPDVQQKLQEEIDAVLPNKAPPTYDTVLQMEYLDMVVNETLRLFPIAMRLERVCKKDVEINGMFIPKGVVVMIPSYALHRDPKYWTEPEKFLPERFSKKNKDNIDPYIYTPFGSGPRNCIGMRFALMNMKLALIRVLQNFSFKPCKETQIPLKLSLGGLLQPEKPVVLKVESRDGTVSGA
Lysosomal acid glucosylceramidase (Homo sapiens), sequence (P04062 whole entry, looked up): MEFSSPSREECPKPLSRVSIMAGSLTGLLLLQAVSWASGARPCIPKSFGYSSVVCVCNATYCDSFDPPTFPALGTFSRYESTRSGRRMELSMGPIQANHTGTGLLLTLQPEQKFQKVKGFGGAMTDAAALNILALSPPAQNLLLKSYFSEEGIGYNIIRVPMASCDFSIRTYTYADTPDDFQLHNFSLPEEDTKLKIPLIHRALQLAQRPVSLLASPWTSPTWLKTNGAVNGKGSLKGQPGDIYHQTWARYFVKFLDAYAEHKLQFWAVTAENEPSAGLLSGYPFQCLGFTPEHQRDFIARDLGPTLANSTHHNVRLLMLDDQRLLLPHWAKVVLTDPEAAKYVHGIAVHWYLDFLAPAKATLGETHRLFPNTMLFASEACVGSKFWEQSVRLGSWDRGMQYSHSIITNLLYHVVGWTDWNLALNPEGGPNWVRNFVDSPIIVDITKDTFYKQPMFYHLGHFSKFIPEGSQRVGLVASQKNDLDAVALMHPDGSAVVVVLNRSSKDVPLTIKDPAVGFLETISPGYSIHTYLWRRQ

Consider `COc1cccc(Nc2ncc3nc(C)c(=O)n(C4CC4)c3n2)c1`, for which the Potency in assay [1] was > 11.4 µM (inactive); in [3], 1.26 µM (active); in assay [6], > 9.22 µM (inactive); in assay [7], > 46 µM (inactive); in assay [10], 6.31 µM (active); in assay [14] it was 12.6 µM (active). For the same compound, the Potency in [15] is 11.2 µM (active). In addition, the activity change, negative = inhibition in assay [2] is -16.4% (inactive); in [4], 5.07% (inactive); in assay [13] it was -5.91% (inactive). Besides, the activity, negative = inhibition in assay [5] is -13.4% (inactive). Moreover, in assay [8], the compound was classed as inactive. Further, the Potency entry in assay [9], in [11], in [16] and in assay [17] was “inactive” each time. Also, in assay [12], the activation was -3.86% (inactive). Moreover, the max response in assay [13] (setting [18]) was -1.52%; in assay [13] (setting [19]) it was -13.2%.

`CC(=O)NCCNc1nc(-c2cccnc2)nc2ccccc12`: the Potency in assay [1] is > 11.4 µM (inactive); in [6] it was > 46 µM (inactive); in assay [7] it was > 46 µM (inactive); in [14], 25.1 µM (active); in assay [15], 14.1 µM (active). For the same compound, the results for the activity change, negative = inhibition in assay [2], in assay [4] and in assay [13] were 5.7% (inactive), 0.668% (inactive) and 5.64% (inactive), respectively. In assay [5], the activity, negative = inhibition was 1.25% (inactive). Also, in assay [8], the call was inactive. The Potency entry in [9], in assay [16] and in assay [17] was “inactive” each time. The max response in [13] (setting [18]) turned out to be 21.4%; in [13] (setting [19]), 27.2%.

For the compound `CN(C)C(=O)c1ccc(-c2cc(Nc3ccccc3)ncn2)cc1`, the Potency in assay [1] is > 11.4 µM (inactive); in assay [3] it was 12.6 µM (active); in assay [6] it was > 46 µM (inactive); in [7] it was > 46 µM (inactive); in [14], 14.1 µM (active); in [15], 14.1 µM (active). Also, the activity change, negative = inhibition is -5.39% (inactive) in assay [2], 4.63% (inactive) in assay [4] and 6.97% (inactive) in assay [13]. The activity, negative = inhibition in [5] is 4.86% (inactive). In addition, the compound was called inactive in assay [8]. Further, the max response worked out at 33.4% in assay [13] (setting [18]) and 40.6% in [13] (setting [19]). Further, the Potency entry in assay [17] was “inactive”.

As for `Cc1noc(C)c1-c1nccc(N2CCOCC2)n1`, the Potency in assay [1] was > 11.4 µM (inactive); in assay [3], 0.631 µM (active); in assay [7], > 46 µM (inactive); in assay [14], 14.1 µM (active); in assay [15], 14.1 µM (active). Further, the results for the activity change, negative = inhibition in [2], in [4] and in assay [13] were 19% (inactive), 4.77% (inactive) and 6.74% (inactive), respectively. Also, the activity, negative = inhibition in [5] is 14.5% (inactive). The compound was classed as inactive in assay [8]. The Potency result in assay [9], in [16] and in assay [17] was “inactive” in each case. The max response was found to be 6.28% in assay [13] (setting [18]) and 17% in [13] (setting [19]).

In the case of `Cc1noc(C)c1-c1cncnc1NCCN1CCOCC1`, the Potency in [1] was > 11.4 µM (inactive); in assay [6] it was > 46 µM (inactive); in [7], > 46 µM (inactive); in assay [10], 6.31 µM (active). Besides, the activity change, negative = inhibition in assay [2] is 4.2% (inactive); in assay [4], -5.64% (inactive); in [13], 3.95% (inactive). Moreover, the activity, negative = inhibition in assay [5] is -2.23% (inactive). Further, in assay [8], the outcome was inactive. The Potency result in assay [9], in assay [11], in [14], in assay [15], in assay [16] and in [17] was “inactive” throughout. Also, the max response was 12.2% in assay [13] (setting [18]) and 14.6% in assay [13] (setting [19]).

With `COc1ccc(-c2nc3cnc(N4CCOCC4)nc3n(C)c2=O)cc1`, the results for the Potency in [1], in assay [6] and in [7] were > 11.4 µM (inactive), > 9.22 µM (inactive) and > 46 µM (inactive), respectively. In addition, the figures for the activity change, negative = inhibition in assay [2], in [4] and in assay [13] were -14.2% (inactive), -0.157% (inactive) and 1.23% (inactive), respectively. Also, the activity, negative = inhibition in assay [5] is -2.93% (inactive). Also, the result in assay [8] was inactive. Besides, the Potency result in assay [9], in assay [14], in assay [15], in [16] and in [17] was “inactive” throughout. Moreover, the values for the max response in assay [13] (setting [18]) and in assay [13] (setting [19]) were 7.61% and 5.75%, respectively.
